According to PubChem BioAssay (NCI):
Where “and” joins values, the source holds several entries; their conditions need not be identical. Equal entries are not always repeated. Compounds without any hit were thinned out: in the full panel of roughly 83,000, 20% have a hit.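 Results are percent growth after 48 hours of single-concentration exposure. 100 means growth as in untreated cells, lower positive values show inhibition; negative values down to -100 show cell death.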 Calls of active or inactive are those of the source. Rule for the calls: active = growth percent below 10; inactive = the rest.

How the values were obtained:
Experiment in all cases: NCI-60 one-dose screen, 48 h (100 = growth as untreated, 0 = no growth, -100 = all killed)
Conditions in all cases: 10 µM unless noted
[1] = system: HCT-15 colon
[2] = system: HT29 colon
[3] = system: SNB-75 CNS
[4] = system: SNB-19 CNS
[5] = system: U251 CNS
[6] = system: PC-3 prostate
[7] = system: SK-MEL-5 melanoma
[8] = system: UACC-62 melanoma
[9] = system: LOX IMVI melanoma
[10] = system: SK-MEL-28 melanoma
[11] = system: SK-MEL-2 melanoma
[12] = system: SN12C renal
[13] = system: UO-31 renal
[14] = system: TK-10 renal
[15] = system: CAKI-1 renal
[16] = system: A498 renal
[17] = system: MOLT-4 leukemia
[18] = system: EKVX NSCLC
[19] = system: ACHN renal
[20] = system: CCRF-CEM leukemia

N#C/C(=C/c1c(O)ccc2ccccc12)C(N)=O
growth [1]: 100% (inactive) | growth [2]: 101% (inactive) | growth [3]: 87.4% (inactive) | growth [4]: 109% (inactive) | growth [5]: 103% (inactive) | growth [6]: 94% (inactive) | growth [7]: 94.1% (inactive) | growth [8]: 104% (inactive) | growth [9]: 55.9% (inactive) | growth [10]: 110% (inactive) | growth [11]: 87.6% (inactive) | growth [12]: 108% (inactive) | growth [13]: 54% (inactive) | growth [14]: 114% (inactive) | growth [15]: 84% (inactive) | growth [16]: 107% (inactive) | growth [17]: 92.4% (inactive)

CC[N+](CC)(CC(=O)Nc1c(C)cccc1C)Cc1ccccc1
growth [1]: 88.6% (inactive) and 104% (inactive) | growth [2]: 101% (inactive) and 102% (inactive) | growth [3]: 84.9% (inactive) and 101% (inactive) | growth [4]: 95.4% (inactive) and 96.8% (inactive) | growth [5]: 75.6% (inactive) and 97.9% (inactive) | growth [6]: 84.3% (inactive) and 97.2% (inactive) | growth [7]: 85.7% (inactive) and 98.7% (inactive) | growth [8]: 81.6% (inactive) and 93.2% (inactive) | growth [9]: 79% (inactive) and 98.3% (inactive) | growth [10]: 99.7% (inactive) and 103% (inactive) | growth [18]: 106% (inactive) and 100% (inactive) | growth [12]: 85.9% (inactive) and 100% (inactive) | growth [13]: 92.6% (inactive) and 71.6% (inactive) | growth [14]: 144% (inactive) and 90.9% (inactive) | growth [19]: 98.5% (inactive) and 101% (inactive) | growth [15]: 108% (inactive) and 91.9% (inactive) | growth [16]: 106% (inactive) and 107% (inactive) | growth [20]: 2.65% (active) | growth [17]: 99.8% (inactive) and 98.6% (inactive)

Nc1nc(SC/C=C/CCl)c2[nH]cnc2n1
growth [1]: 104% (inactive) and 94.2% (inactive) | growth [2]: 108% (inactive) and 95.5% (inactive) | growth [3]: 108% (inactive) and 101% (inactive) | growth [4]: 107% (inactive) and 102% (inactive) | growth [5]: 99.1% (inactive) and 98.1% (inactive) | growth [6]: 99.6% (inactive) and 93.6% (inactive) | growth [7]: 103% (inactive) and 114% (inactive) | growth [8]: 104% (inactive) and 105% (inactive) | growth [9]: 103% (inactive) | growth [10]: 115% (inactive) and 112% (inactive) | growth [18]: 95% (inactive) and 98.7% (inactive) | growth [12]: 108% (inactive) and 111% (inactive) | growth [13]: 87% (inactive) and 94.3% (inactive) | growth [14]: 109% (inactive) and 95% (inactive) | growth [19]: 110% (inactive) and 101% (inactive) | growth [15]: 105% (inactive) and 112% (inactive) | growth [16]: 83.6% (inactive) and 91.6% (inactive) | growth [20]: 96.6% (inactive)

CC(=O)Nc1ccc2cc3ccc(NC(C)=O)cc3nc2c1
growth [1]: 103% (inactive) and 106% (inactive) | growth [2]: 97.3% (inactive) and 90.1% (inactive) | growth [3]: 71.1% (inactive) and 83.1% (inactive) | growth [4]: 79.2% (inactive) and 73.4% (inactive) | growth [5]: 74.3% (inactive) and 72.3% (inactive) | growth [6]: 75.1% (inactive) and 42.4% (inactive) | growth [7]: 92.2% (inactive) and 105% (inactive) | growth [8]: 82.2% (inactive) and 85.7% (inactive) | growth [9]: 89% (inactive) and 85.9% (inactive) | growth [10]: 110% (inactive) and 139% (inactive) | growth [18]: 80.6% (inactive) and 78.4% (inactive) | growth [12]: 52.6% (inactive) and 52.2% (inactive) | growth [13]: 79% (inactive) and 76% (inactive) | growth [14]: 136% (inactive) and 119% (inactive) | growth [19]: 79.1% (inactive) and 58.4% (inactive) | growth [15]: 45.9% (inactive) and 97.2% (inactive) | growth [16]: 115% (inactive) and 113% (inactive) | growth [20]: 78.9% (inactive) and 104% (inactive) | growth [17]: 54.9% (inactive) and 74.7% (inactive)

CCCCCCCCCCCCCCCc1cc(O)ccc1N
growth [1]: 89.4% (inactive) and 75.6% (inactive) | growth [2]: 105% (inactive) and 107% (inactive) | growth [3]: 63.5% (inactive) and 30.1% (inactive) | growth [4]: 96.8% (inactive) and 118% (inactive) | growth [5]: 68.1% (inactive) and 81.1% (inactive) | growth [6]: 34.6% (inactive) and 22.2% (inactive) | growth [7]: 100% (inactive) and 78.6% (inactive) | growth [8]: 84.3% (inactive) | growth [9]: 34.5% (inactive) and -35.1% (active) | growth [10]: 106% (inactive) and 103% (inactive) | growth [18]: 86.6% (inactive) and 85.6% (inactive) | growth [12]: 51.2% (inactive) and 62.2% (inactive) | growth [13]: -59.8% (active) and 20.5% (inactive) | growth [14]: 123% (inactive) and 98.3% (inactive) | growth [19]: 90% (inactive) and 76.8% (inactive) | growth [15]: 68.2% (inactive) and 1.52% (active) | growth [16]: 133% (inactive) and 122% (inactive) | growth [20]: 5.23% (active) and -6.89% (active) | growth [17]: -1.13% (active) and -2.69% (active)

O=C1CCN(Cc2ccccc2)C(=S)N1
growth [1]: 99.2% (inactive) and 98.3% (inactive) | growth [2]: 121% (inactive) and 98% (inactive) | growth [3]: 125% (inactive) and 83.2% (inactive) | growth [4]: 105% (inactive) and 101% (inactive) | growth [5]: 102% (inactive) and 98.7% (inactive) | growth [6]: 92.3% (inactive) | growth [7]: 105% (inactive) and 108% (inactive) | growth [8]: 102% (inactive) and 98.9% (inactive) | growth [9]: 105% (inactive) and 99.7% (inactive) | growth [10]: 126% (inactive) and 107% (inactive) | growth [11]: 107% (inactive) and 103% (inactive) | growth [18]: 111% (inactive) and 118% (inactive) | growth [13]: 87.5% (inactive) and 83.7% (inactive) | growth [14]: 106% (inactive) and 89.6% (inactive) | growth [19]: 104% (inactive) and 97.3% (inactive) | growth [15]: 101% (inactive) and 96.1% (inactive) | growth [16]: 94.6% (inactive) | growth [20]: 86.3% (inactive) and 98.4% (inactive) | growth [17]: 78.2% (inactive) and 98.5% (inactive)

Cc1cccc(/C=C\C(=O)c2ccccc2)c1
growth [1]: 89% (inactive) and 101% (inactive) | growth [2]: 91.9% (inactive) and 98.7% (inactive) | growth [3]: 90.5% (inactive) and 112% (inactive) | growth [4]: 86.7% (inactive) and 103% (inactive) | growth [5]: 64.8% (inactive) and 91.7% (inactive) | growth [6]: 86.3% (inactive) and 82.7% (inactive) | growth [7]: 106% (inactive) and 95% (inactive) | growth [8]: 90.2% (inactive) and 105% (inactive) | growth [9]: 85.3% (inactive) and 93.5% (inactive) | growth [10]: 110% (inactive) and 120% (inactive) | growth [18]: 97.8% (inactive) and 101% (inactive) | growth [12]: 89.7% (inactive) and 102% (inactive) | growth [13]: 67.3% (inactive) and 82.2% (inactive) | growth [14]: 86.9% (inactive) and 96.3% (inactive) | growth [19]: 124% (inactive) and 110% (inactive) | growth [15]: 92.8% (inactive) and 95.1% (inactive) | growth [16]: 95.2% (inactive) and 68.2% (inactive) | growth [20]: 78.9% (inactive) and 64.5% (inactive) | growth [17]: 91.5% (inactive) and 49.1% (inactive)

Fc1ccccc1Nc1n[nH]c(=S)s1
growth [1]: 98.3% (inactive) | growth [2]: 103% (inactive) | growth [3]: 101% (inactive) | growth [4]: 104% (inactive) | growth [5]: 101% (inactive) | growth [6]: 106% (inactive) | growth [7]: 101% (inactive) | growth [8]: 95.3% (inactive) | growth [9]: 128% (inactive) | growth [10]: 102% (inactive) | growth [11]: 116% (inactive) | growth [18]: 136% (inactive) | growth [13]: 95.5% (inactive) | growth [14]: 115% (inactive) | growth [15]: 113% (inactive) | growth [16]: 94.6% (inactive) | growth [20]: -60% (active) | growth [17]: 114% (inactive)

Cn1c(=O)n(-c2ccc(C(C)(C)C#N)cc2)c2c3cc(-c4cnc5ccccc5c4)ccc3ncc21
growth [1]: 9.69% (active) and 14.5% (inactive) | growth [2]: 4.74% (active) and -10.5% (active) | growth [3]: -30.1% (active) and -24.4% (active) | growth [4]: 14.9% (inactive) and 14.7% (inactive) | growth [5]: 8.23% (active) and 8.1% (active) | growth [7]: -62.1% (active) and -89.1% (active) | growth [8]: -18.9% (active) and -20.3% (active) | growth [9]: 1.14% (active) and 2.87% (active) | growth [10]: -1.82% (active) and 1.77% (active) | growth [11]: -42.4% (active) | growth [18]: 7.47% (active) and 2.62% (active) | growth [12]: 15.6% (inactive) and 17.1% (inactive) | growth [13]: -14.7% (active) and -16.6% (active) | growth [14]: -27.5% (active) and -27.4% (active) | growth [19]: 5.22% (active) and 9.17% (active) | growth [15]: 5.77% (active) and -2.85% (active) | growth [16]: -46.3% (active) and -44.5% (active) | growth [20]: 10.1% (inactive)
